# Results reported in PubChem BioAssay AID720611 (Broad Institute, 2013).
# Results with a measured potency or affinity are listed apart. Active and inactive are the calls of the source.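 Rule for the calls: active = viability loss with half-effect dose no higher than twice the top dose, at all three exposure times; inconclusive = exposure times disagree or give unclear fits; inactive = inactive at every exposure time.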
# Experiment: cytotoxicity in SNB-19 cells – cell-based, CellTiter-Glo ATP luminescence, 8-48 h, dry powder, mechanism study for HRAS target identification, late-stage follow-up (AID 720611)
row,Compound,outcome
1,Cc1onc(C(=O)N2CCN(C(c3ccncc3)c3ccncc3)CC2)c1[N+](=O)[O-],inactive
2,CCC(=O)N(c1ccc(OC)c(Cl)c1)C(C(=O)NCCc1ccccc1)c1cccs1 (configuration not stated),inactive
